CHX counter – Cycloheximide Counterscreen for Small Molecule Inhibitors of Shiga Toxin. cell reporter, cycloheximide protein synthesis inhibition counterscreen. max response, %. 300,000 compounds, 12% hits. AID 2314, 2010; in the data active = max response mostly above about 13%, no sharp cut-off; inactive = mostly below about 14%; note: read at 38.3 µM for the half of the compounds with a filed dose; 0% is about no effect
FBPA Giardia inh – qHTS Assay for Inhibitors of Fructose-1,6-bisphosphate Aldolase from Giardia Lamblia | A8B2U2 | 290,000 compounds, 0.71% hits | Potency, µM (titrated, usually from 59.6 µM), without a hit: top-dose activity, negative = inhibition, most hits filed as inhibitors | purified Giardia FBPA; note: potency is the fitted concentration of half-maximal effect; % is set by controls: 0 for no effect and ±100 for the full control effect; nearly all actives have a fitted effect of over 55% in size
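40 nM FBPA preincubated 10 min at RT with compound (up to 57.5 uM final), then substrate plus GAPDH/TPI/NAD/arsenate coupling and diaphorase/resazurin added. Fluorescence read after 20 min at RT, 525/598 nm.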
LmPK inh – qHTS Assay for Inhibitors of Leishmania Mexicana Pyruvate Kinase (LmPK); 290,000 compounds, 0.37% hits; purified LmPK, Kinase-Glo ATP luminescence, 1 h; Q27686; Potency, µM (top dose mostly 57.5 µM), without a hit: at the top dose activity change, negative = inhibition, most hits filed as inhibitors; note: potency is the fitted concentration of half-maximal effect; % is set by controls: 0 for no effect and ±100 for the full control effect
Target sequence (Q27686 whole entry, looked up): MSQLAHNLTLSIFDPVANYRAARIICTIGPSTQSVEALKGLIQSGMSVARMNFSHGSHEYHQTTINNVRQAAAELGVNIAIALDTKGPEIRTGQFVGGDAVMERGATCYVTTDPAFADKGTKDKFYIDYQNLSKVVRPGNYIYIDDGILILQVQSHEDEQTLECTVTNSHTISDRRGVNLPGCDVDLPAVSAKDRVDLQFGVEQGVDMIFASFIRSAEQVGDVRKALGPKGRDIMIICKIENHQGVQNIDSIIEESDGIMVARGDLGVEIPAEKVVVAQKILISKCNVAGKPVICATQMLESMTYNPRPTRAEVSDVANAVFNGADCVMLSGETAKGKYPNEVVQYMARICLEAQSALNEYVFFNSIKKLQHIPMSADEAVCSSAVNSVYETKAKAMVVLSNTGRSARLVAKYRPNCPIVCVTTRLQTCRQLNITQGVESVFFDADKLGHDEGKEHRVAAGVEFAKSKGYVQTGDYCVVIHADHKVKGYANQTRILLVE
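Purified LmPK (0.1 nM) converted ADP (0.1 mM) to ATP with PEP (0.5 mM) in imidazole buffer pH 7.2 with KCl and MgCl2, 1 h at room temperature. ATP was read by Kinase-Glo luminescence; data normalized to uninhibited and no-enzyme controls.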
Shiga inhibitor – A qHTS for Small Molecule Inhibitors of Shiga Toxin. Vero cells, Shiga toxin protein synthesis inhibition reporter. inhibition, % at 38.7 µM. 290,000 compounds, 9.2% hits; in the data active = inhibition mostly above about 28%, no sharp cut-off; inactive = mostly below about 43%; note: 0% is about no effect
RE007 growth inh – qHTS Assay for Inhibitors of the HIV-1 protein Vpr; Potency, µM (titrated, usually from 92.2 µM), for inactives: at the highest dose activity change, negative = less growth, actives largely listed as inhibitors; 360,000 compounds, 0.21% hits; S. pombe RE007 Vpr strain, BacTiter-Glo ATP luminescence, 24 h; active = well fitted falling curve with a large enough effect; inconclusive = small, poorly fitted or top-dose-only effect; inactive = no such curve, though single readings can be large or run the other way; note: potency is the fitted concentration of half-maximal effect; % is set by controls: 0 for no effect and ±100 for the full control effect; nearly all actives have a fitted effect of over 50% in size
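Fission yeast RE007 carrying one integrated HIV-1 vpr copy, seeded at OD 0.01 in PMG+AL medium with 23 nL pinned compound. Grown 24 h at 30 degrees; viability read by BacTiter-Glo luminescence after 5 min.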
TbPYK inhibitor – qHTS of Trypanosoma Brucei Inhibitors; pyruvate kinase (Trypanosoma brucei), Q57TT1; TbPYK enzyme, Kinase-Glo Plus ATP luminescence, 45 min; Potency, µM (titrated, usually from 76.8 µM), inactives show at the top dose activity, negative = inhibition, most hits filed as inhibitors; 410,000 compounds, 0.12% hits; note: potency is the fitted concentration of half-maximal effect; % is set by controls: 0 for no effect and ±100 for the full control effect; nearly all actives have a fitted effect of over 50% in size
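Assay buffer: 50 mM TEA pH 7.2, 100 mM KCl, 10 mM MgCl2, 0.05% BSA, 0.01% Tween-20. Pyruvate kinase from T. brucei plus substrate met compound, then ADP (130 uM final). Luminescence was read post 45 min RT.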
An asterisk follows results filed as active; ? = inconclusive; nt = no result given; [ ] = dose if it differs, or a comment. The full list was thinned out, with hits kept by preference. Unless noted, calls come from the whole dose curve; as a rule, active = well fitted curve in the direction sought with a large enough effect; inconclusive = small, poorly fitted or top-dose-only effect, or another doubt; inactive = no such curve, though single readings can be large; an effect the other way counts as inactive or inconclusive.

SMILES	CHX counter	FBPA Giardia inh	LmPK inh	Shiga inhibitor	RE007 growth inh	TbPYK inhibitor
O=C(CNC(=O)c1ccc(Cl)cc1)OCc1cc(=O)n2ccsc2n1	nt	nt	nt	nt	nt	-5%
COc1ccc(-c2noc(-c3cccc(Cl)c3)n2)cc1OC	2	-4%	-1%	11	-3%	-1%
CC(=O)OCCC(C)CCC=C(C)C (configuration not stated)	nt	0%	nt	nt	nt	nt
N/C(Cc1nc(-c2ccc(Br)cc2)cs1)=N\O	26*	3%	3%	78*	-12%	5%
O=C(CCSCc1cccc(Cl)c1)NCCC1=CCCCC1	-3	1%	0%	-7	-12%	-1%
O=C(NCc1ccc(Cl)cc1)c1cnc(N2CCOCC2)c2ccccc12	nt	nt	nt	nt	nt	-6%
CCOC(=O)c1sc2nc(-c3cccnc3)ccc2c1N	50*	-3%	5%	84*	-3%	4%
c1ccc2c(c1)Oc1cccc3cccc-2c13	12*	-6%	2%	25*	-3%	7%
O=C1C=C(N(CCO)Cc2ccccc2)c2ccccc2C1=O	-1	0.35µM*	-9%	-13	-30%	-5%
O=C(O)CCCC(=O)Nc1ccc(-n2ccc(C(F)(F)F)n2)cc1	-2	8%	-3%	-10	4%	12%
CC12C(=O)N(Cc3ccco3)C(=O)C1C1c3ccccc3C2c2ccccc21 (configuration not stated)	46*	-9%	10%	42	-7%	4%
Cc1c(F)cccc1NC(=O)c1ccc2c(c1)CCN2S(C)(=O)=O	8.9*	15%	7%	165*	8%	2%
CCOC(=O)N/N=C\C=C\c1ccc2c(c1)OCO2	35*	0%	-7%	58	-29%	-7%
FC(F)(F)c1ccc(Nc2nnnc3ccccc23)cc1	21*	-10%	-17%	36	7%	-5%
COc1ccc(-c2ccc(OC)c(C3C4C=CCCC4(C)C(=O)N3Cc3ccccc3)c2)cc1OC (configuration not stated)	18	-5%	nt	22	nt	nt
O=C(N/N=C/c1ccc[nH]1)c1ccccc1[N+](=O)[O-]	-4	-22%	0%	-2	-6%	-6%
CC1CN(c2ccc([N+](=O)[O-])cc2F)CCN1C(=O)c1ccco1 (configuration not stated)	-1	1%	-2%	-18	?	9%
CCOCCc1nnc(NC(=O)C(=O)c2cc(C)n(-c3ccc(C)cc3C)c2C)s1	nt	nt	nt	nt	nt	-1%
CCc1ccc(-c2csc(NC(=O)Oc3ccccc3)n2)cc1	25*	-3%	1%	193*	0%	-9%
COc1ccc(CC(=O)O/N=C(\N)c2ccc(C)cc2)cc1	47*	5%	4%	118*	3%	-6%
COc1ccc2nc(NC(=O)c3sc4nc(C)cc(C)c4c3N)sc2c1	36*	-3%	2%	76*	-10%	-4%
O=C(NCc1ccco1)c1ccc(Cn2c(=O)c3sccc3n(Cc3cccc(F)c3)c2=O)cc1	26*	4%	3%	22	13%	-1%
COC(=O)c1sccc1S(=O)(=O)N1CCN(c2ccccc2OC)CC1	nt	nt	nt	nt	nt	6%
Cc1ccc(OCC(=O)Nc2cccc(-c3nnc(-c4ccccc4)o3)c2)c(C)c1	1	5%	5%	10	-3%	-1%
O=c1oc2ccccc2cc1O	nt	-2%	nt	nt	nt	nt
SMILES	CHX counter	FBPA Giardia inh	LmPK inh	Shiga inhibitor	RE007 growth inh	TbPYK inhibitor
O=C1C=CC2(OCCCO2)C(Br)=C1	nt	2%[12.9 µM]	nt	nt	nt	nt
O=C(NCc1ccc(Cl)cc1)c1cc(-c2ccc(F)cc2)on1	nt	nt	nt	nt	nt	2%
CCCCCc1ccc(-c2nnc(N)s2)cc1	43*	9%	1%	74*	-1%	11%
COc1ccc(NC(=O)Nc2cc(C)ccn2)cc1	nt	nt	nt	nt	7%	-11%
Cn1nc(-c2ccccc2F)c2cc(C(=O)NCc3ccccc3Cl)sc21	nt	nt	nt	nt	nt	7%
CC(=O)c1ccc(-c2ccccc2)cc1	58*	8%	-5%	42*	-12%	-3%
Cc1ccc2cccc(NC(=O)C(C)(C)Oc3ccc(Br)cc3)c2n1	nt	nt	nt	nt	nt	4%
Cc1cc(C)nc(NC(=O)CSc2nc3cc(Cl)ccc3s2)n1	13	2%	3%	19	1%	0%
CCOC(=O)c1sc(NC(=O)C(C)Sc2nc(-c3ccccc3)cc(C(F)(F)F)n2)c(C(=O)OC)c1C (configuration not stated)	nt	nt	nt	nt	nt	-2%
Cc1cccc(CN2C(=O)CC(c3ccc(Cl)cc3)c3c(C)nn(-c4nc(C)cc(C)n4)c32)c1 (configuration not stated)	nt	nt	nt	nt	nt	-3%
Cc1cc(C)c(C(=O)Nc2ccccc2)c(SCC(=O)Nc2ccc(Br)cc2C)n1	nt	nt	nt	nt	nt	-8%
CC(C)(C)c1nnc(N/N=C/c2ccc(Br)cc2)n(N)c1=O	55*	4%	0%	64*	-4%	-8%
CCCN1CCCC(c2cccc(S(C)(=O)=O)c2)C1 (configuration not stated)	-5	-1%	nt	30	nt	nt
Cc1c(NC(=O)c2cccs2)cccc1NC(=O)c1cccs1	-2	nt	-1%	2	2%	-13%
COc1ccc(C(=O)Nc2ccc3nc(SCc4ccc(C)cc4)sc3c2)cc1	nt	nt	nt	nt	nt	1%
O=C(CC1CCCCC1)NCCOc1ccccc1	9.7*	10%	0%	50*	3%	-16%
Cc1ccc(-c2c(C(=O)N/N=C/c3c[nH]c4ccccc34)nnn2-c2nonc2N)cc1	22*	-9%	0%	4	-6%	10%
Cc1ccc(-n2ncc3c(NNC(=O)c4ccco4)ncnc32)cc1C	25*	nt	-5%	56*	-11%	-5%
CCOC(=O)CN1C(=O)S/C(=C/c2cc(C)n(C)c2C)C1=O	nt	nt	nt	nt	-2%	-4%
O=C(CSc1ccc(-c2ccccc2)nn1)N1CCCCC1	31*	-3%	-2%[11.5 µM]	72*	3%	?
CCn1cc(Br)c(C(=O)Nc2ccc(F)cc2F)n1	25*	-9%	-7%	45*	-21%	-9%
Cn1c(=O)c(=O)n(C)c2cc(N3CCCC3)c(NC(=O)c3ccccc3F)cc21	nt	nt	nt	nt	nt	0%
Clc1nssc1=Nc1nncs1	nt	nt	nt	nt	-1%	5µM*
CSc1nn(CC(=O)Nc2cc(C)ccc2C)c(N)c1S(=O)(=O)c1ccccc1	nt	nt	nt	nt	nt	1%
